Consider 23 molecules from PubChem BioAssay (NCATS).

Values joined by “and” are separate entries in the source; they are usually repeats but may differ in a detail not shown here. Equal entries are not always repeated. Results filed as inconclusive are left out. Active and inactive are the calls of the source. Unless noted, the call rests on the fitted dose curve; in most records, active means well fitted curve in the direction sought with a large enough effect; inconclusive means small, poorly fitted or top-dose-only effect, or another doubt; inactive means no such curve, though single readings can be large; an effect the other way counts as inactive or inconclusive.

Test [1] is described as follows: qHTS drug screen for cell cycle checkpoint inhibitors in PARPi-resistant BRCA-mutant ovarian cancer cell lines. (AID 1963452; calls by dose curve; further: potency means the concentration at half of the fitted maximal effect). The following applies: PEO1/OlaR viability, CellTiter-Glo luminescence, 96 h; for Z-AUC: stronger effect = lower value. The essentials: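 PEO1, PEO4 and PEO1/OlaR ovarian cancer cells, 600 per well, exposed 96 h at 37C to a dilution series. Viability read by CellTiter-Glo luminescence, normalized to DMSO and empty wells; activity summarized as Z-AUC.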
On the technique in general: Quantitative high-throughput screening tests each substance at several concentrations.

Test [2] deals with Cytochrome P450 2D6 (Homo sapiens) (UniProt P10635). Kind of test: qHTS for inhibitors of CYP2D6 against the NCATS DSHEA and TCM libraries (AID 1919972). Further: on the % scale 0 is the no-effect control and ±100 the full control effect. To be noted: CYP2D6 enzymatic inhibition, luminescence qHTS; series mostly up to 18.8 µM. The essentials: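 CYP2D6 enzyme with pro-luciferin substrate in manufacturer buffer (typically 100 mM KPO4), preincubated 15 min RT with substances (most at 19.5 nM upward); NADPH regeneration system (1x) started 30–45 min RT reaction; P450-Glo luminescence read after 30 min; quinidine as intraplate control.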

Test [3] has as its target Cytochrome P450 2C9 (Homo sapiens) (UniProt P11712). In words: qHTS for inhibitors of CYP2C9 against the NCATS DSHEA and TCM libraries (AID 1919973). Further: on the % scale 0 is the no-effect control and ±100 the full control effect. The following applies: recombinant CYP2C9 enzyme activity, luminescence; series mostly up to 18.8 µM. The essentials: (§1)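 Each CYP isoform and its pro-luciferin substrate, at isoform-specific final concentrations, were preincubated 15 min at RT with substances. NADPH regeneration solution (1x) started a 30-45 min reaction, and P450-Glo luminescence was read.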

The target in test [4] is Cytochrome P450 2C19 (Homo sapiens) (UniProt P33261). In words: qHTS for inhibitors of CYP2C19 against the NCATS DSHEA and TCM libraries (AID 1919974).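 Further: luminescence from luciferin released by CYP2C19 oxidation of a pro-luciferin substrate.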 Further: potency means the concentration at half of the fitted maximal effect. The following applies: CYP2C19 enzyme inhibition, luminescence qHTS; series mostly up to 18.8 µM. The essentials:
as §1

A short description of test [5]: KB-3-1 P-gp reporter qHTS against the NCATS DSHEA and TCM libraries (AID 1919975). Further: 0% is about no effect. The following applies: KB-3-1 parental cells, CellTiter-Glo luminescence viability, 72 h; series mostly up to 14.4 µM. The essentials: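 Parental KB-3-1 cells, 500 cells/well, in DMEM with 10% FBS, exposed 72 h at 37 C to compounds in concentration-response. Viability read by CellTiter-Glo luminescence after 30 min at room temperature.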

Test [6] concerns the target Cytochrome P450 1A2 (Homo sapiens) (UniProt P05177). In words: qHTS for inhibitors of CYPIA2 against the NCATS DSHEA and TCM libraries (AID 1919976). Further: on the % scale 0 is the no-effect control and ±100 the full control effect. To be noted: recombinant CYP1A2 enzyme activity, luminescence; series mostly up to 20.3 µM. The essentials: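 Reaction started with 1x NADPH regeneration solution and run 30-45 min, room temperature, protected from light, after compounds sat 15 min with CYP1A2 and pro-luciferin substrate. P450-Glo detection gave luminescence; furafylline served as control.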

A short description of test [7]: qHTS Counterscreen for compound interference against the NCATS DSHEA and TCM libraries (AID 1919978).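 Further: compounds preincubated with 1 µM D-luciferin or buffer before detection reagent; % of control where 0% means no effect.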 The following applies: firefly luciferase detection reagent interference, luminescence. The essentials:
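Firefly luciferase detection reagent was added after compounds (19.5 nM–39.8 uM final) had been incubated 15 min at room temperature with 1 uM D-luciferin or with 100 mM phosphate buffer alone. Luminescence was read after 30 min at room temperature.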

A short description of test [8]: Dual reporter qHTS for agonist of Pregnane X Receptor (hPXR) against the NCATS DSHEA and TCM libraries: Fluorescence readout (AID 1920058). Further: 0% is about no effect. The following applies: PXR dual reporter cells; series mostly up to 22 µM. A digest of the protocol:
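Viability readout (CellTiter-Fluor, 405/540 nm, 1 h) from agonist-mode PXR dual reporter in hPXR-Luc HepG2 cells. Substances ~24 h, 37 °C, 5% CO2; rifampicin reference, tetraoctyl ammonium bromide cytotoxic control.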

Test [9] concerns the target Nuclear receptor subfamily 1 group I member 2 (Homo sapiens) (UniProt O75469). Kind of test: Dual reporter qHTS for agonist of Pregnane X Receptor (hPXR) against the NCATS DSHEA and TCM libraries: Luminescence readout (AID 1920059). Further: 0% is about no effect. To be noted: hPXR dual reporter cells, luciferase luminescence agonist; series mostly up to 22 µM. A digest of the protocol:
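hPXR-LucHepG2 cells in phenol red-free DMEM with 5% charcoal-stripped FBS, 2000 cells/well, attached 5 h, then exposed 24 h at 37C to compounds; rifampicin as positive agonist control (2.8 nM–92 uM). Luciferase luminescence read.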

Test [10] has the same target. In words: Dual reporter qHTS for antagonist of Pregnane X Receptor (hPXR) against the NCATS DSHEA and TCM libraries: Luminescence Readout (AID 1920060). Further: 0% is about no effect. The following applies: hPXR dual reporter cells, luciferase luminescence, antagonist mode; series mostly up to 22 µM. A digest of the protocol: (§2)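 hPXR-Luc HepG2 cells exposed 24 h at 37 C to compounds with 2 uM rifampicin in antagonist mode; luciferase luminescence measured by ONE-Glo, with CellTiter-Fluor viability read beforehand.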

A short description of test [11]: Dual reporter qHTS for antagonist of Pregnane X Receptor (hPXR) against the NCATS DSHEA and TCM libraries: Fluorescence Readout (AID 1920061). Further: 0% is about no effect. To be noted: PXR dual reporter cells, antagonist mode; series mostly up to 22 µM. The essentials:
as §2

Where [12] appears, read: measured here: PEO1 parental Z-AUC.

Cytochrome P450 2D6 (Homo sapiens), sequence (P10635 whole entry, looked up): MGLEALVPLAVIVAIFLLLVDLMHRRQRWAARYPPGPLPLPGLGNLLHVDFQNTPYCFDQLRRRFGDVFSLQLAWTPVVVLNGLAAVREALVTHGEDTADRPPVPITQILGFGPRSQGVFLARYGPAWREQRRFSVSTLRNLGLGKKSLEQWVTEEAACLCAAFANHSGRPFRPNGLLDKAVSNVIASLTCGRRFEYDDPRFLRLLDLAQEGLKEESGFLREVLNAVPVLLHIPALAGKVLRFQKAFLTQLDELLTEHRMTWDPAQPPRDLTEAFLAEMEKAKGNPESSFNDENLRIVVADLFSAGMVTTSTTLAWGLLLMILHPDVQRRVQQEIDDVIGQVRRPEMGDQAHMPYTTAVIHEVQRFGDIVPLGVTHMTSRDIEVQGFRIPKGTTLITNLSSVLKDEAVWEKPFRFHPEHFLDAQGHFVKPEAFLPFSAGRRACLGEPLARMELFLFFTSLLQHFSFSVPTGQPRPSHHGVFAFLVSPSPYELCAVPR
Nuclear receptor subfamily 1 group I member 2 (Homo sapiens), sequence (O75469 whole entry, looked up): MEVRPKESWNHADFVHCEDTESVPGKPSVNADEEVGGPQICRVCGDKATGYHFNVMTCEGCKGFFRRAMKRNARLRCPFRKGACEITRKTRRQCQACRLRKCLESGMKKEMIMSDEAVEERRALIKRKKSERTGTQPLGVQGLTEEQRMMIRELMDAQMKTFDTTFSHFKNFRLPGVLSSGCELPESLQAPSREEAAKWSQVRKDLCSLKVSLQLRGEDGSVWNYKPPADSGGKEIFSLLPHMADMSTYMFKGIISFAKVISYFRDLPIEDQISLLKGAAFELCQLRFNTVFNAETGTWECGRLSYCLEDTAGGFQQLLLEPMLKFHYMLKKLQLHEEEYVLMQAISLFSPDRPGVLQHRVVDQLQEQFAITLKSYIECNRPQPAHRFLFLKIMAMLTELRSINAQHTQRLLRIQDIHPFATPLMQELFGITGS
Cytochrome P450 2C9 (Homo sapiens), sequence (P11712 whole entry, looked up, canonical isoform): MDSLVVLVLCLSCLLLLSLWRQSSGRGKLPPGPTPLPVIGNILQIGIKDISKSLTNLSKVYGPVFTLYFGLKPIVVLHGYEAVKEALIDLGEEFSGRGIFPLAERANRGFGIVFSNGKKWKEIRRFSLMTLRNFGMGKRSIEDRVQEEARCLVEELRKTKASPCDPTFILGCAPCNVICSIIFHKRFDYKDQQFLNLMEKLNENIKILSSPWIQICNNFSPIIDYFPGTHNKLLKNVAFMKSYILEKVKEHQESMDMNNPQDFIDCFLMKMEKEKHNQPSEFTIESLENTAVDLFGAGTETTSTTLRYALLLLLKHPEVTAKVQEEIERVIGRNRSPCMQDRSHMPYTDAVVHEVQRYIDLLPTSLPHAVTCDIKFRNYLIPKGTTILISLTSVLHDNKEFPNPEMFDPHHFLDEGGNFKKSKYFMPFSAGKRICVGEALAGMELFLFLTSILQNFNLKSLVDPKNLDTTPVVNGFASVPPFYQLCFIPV
Cytochrome P450 1A2 (Homo sapiens), sequence (P05177 whole entry, looked up): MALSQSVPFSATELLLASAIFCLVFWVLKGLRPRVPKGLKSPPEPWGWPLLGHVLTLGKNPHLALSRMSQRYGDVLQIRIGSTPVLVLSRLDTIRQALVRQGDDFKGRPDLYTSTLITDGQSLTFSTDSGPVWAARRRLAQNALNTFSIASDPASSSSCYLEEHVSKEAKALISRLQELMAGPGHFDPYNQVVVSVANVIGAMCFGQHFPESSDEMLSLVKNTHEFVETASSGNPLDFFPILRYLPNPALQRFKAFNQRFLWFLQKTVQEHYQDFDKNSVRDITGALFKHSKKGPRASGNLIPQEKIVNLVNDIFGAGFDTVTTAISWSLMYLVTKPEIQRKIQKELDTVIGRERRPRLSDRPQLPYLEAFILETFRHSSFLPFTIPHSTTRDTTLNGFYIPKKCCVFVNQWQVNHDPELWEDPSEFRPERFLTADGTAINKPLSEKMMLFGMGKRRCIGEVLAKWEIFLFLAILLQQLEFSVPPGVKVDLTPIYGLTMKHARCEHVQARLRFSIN
Cytochrome P450 2C19 (Homo sapiens), sequence (P33261 whole entry, looked up): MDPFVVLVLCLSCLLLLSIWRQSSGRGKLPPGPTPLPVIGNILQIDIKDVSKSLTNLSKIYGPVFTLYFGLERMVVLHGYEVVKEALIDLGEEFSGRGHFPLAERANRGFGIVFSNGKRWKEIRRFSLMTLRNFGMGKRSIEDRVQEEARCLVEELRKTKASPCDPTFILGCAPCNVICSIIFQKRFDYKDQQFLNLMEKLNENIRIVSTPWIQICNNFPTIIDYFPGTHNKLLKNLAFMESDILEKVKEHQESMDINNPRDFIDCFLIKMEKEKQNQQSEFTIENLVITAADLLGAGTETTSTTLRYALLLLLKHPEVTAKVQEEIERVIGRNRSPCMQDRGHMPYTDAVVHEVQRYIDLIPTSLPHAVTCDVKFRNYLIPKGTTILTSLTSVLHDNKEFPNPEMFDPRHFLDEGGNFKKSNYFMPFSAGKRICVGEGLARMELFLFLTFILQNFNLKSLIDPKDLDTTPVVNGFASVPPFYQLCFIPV

`C=C1C(=O)O[C@H]2[C@H]1CC/C(C)=C/CC[C@@]1(C)O[C@@H]21`: the Z-AUC in [1] is 1.08 (inactive); in [1] (setting [12]), 0.881; in test [1] (measured here: PEO4 Z-AUC), 0.819.

For the molecule `Cc1ccc(NC(=O)Nc2cc(C(F)(F)F)ccc2F)cc1Nc1ccc2c(c1)NC(=O)/C2=C\c1ccc[nH]1`, the results for the Z-AUC in [1], in [1] (setting [12]) and in test [1] (measured here: PEO4 Z-AUC) were 0.377 (inactive), 0.106 and 0.2, respectively.

Take `CCOc1cc(C(=O)N2CCC(N3CCN(C)CC3)CC2)ccc1Nc1ncc2c(n1)N(C1CCCC1)c1ccccc1C(=O)N2C`: the Z-AUC in test [1] is -1.32 (inactive); in test [1] (setting [12]) it was 0.31; in test [1] (measured here: PEO4 Z-AUC), -0.487.

Regarding `CS(=O)(=O)c1ccc(-c2nnc(/C=C/c3nnc(-c4ccc(C#N)cc4)o3)n2-c2ccccc2Cl)nc1`, the Z-AUC was -0.316 (inactive) in test [1], 0.177 in [1] (setting [12]) and -0.0878 in test [1] (measured here: PEO4 Z-AUC).

As for `CN(C)C1CCN(C(=O)c2ccc(NC(=O)Nc3ccc(-c4nc(N5CCOCC5)nc(N5CCOCC5)n4)cc3)cc2)CC1`, the Potency in [1] is 309 nM (active) and 692 nM (active). The Z-AUC in test [1] (setting [12]) is -2.41 and -1.47; in [1] (measured here: PEO4 Z-AUC), -1.87 and -2.03.

For the molecule `CCN1CCN(Cc2ccc(Nc3ncc(F)c(-c4cc(F)c5nc(C)n(C(C)C)c5c4)n3)nc2)CC1`, the Z-AUC in test [1] was 0.0865 (inactive); in [1] (setting [12]), 0.712; in test [1] (measured here: PEO4 Z-AUC) it was 0.621.

Turning to `CN1CCN(c2ccc(C(=O)Nc3n[nH]c4ccc(Cc5cc(F)cc(F)c5)cc34)c(NC3CCOCC3)c2)CC1`, the values for the Z-AUC in test [1], in test [1] (setting [12]) and in test [1] (measured here: PEO4 Z-AUC) were -0.903 (inactive), -1.2 and -1.38, respectively.

In the case of `O=C(C(c1ccccc1)c1ccccc1)N1CCN(CC(O)COc2cccc3ncccc23)CC1` (stereo not given), the Z-AUC in test [1] is 0.889 (inactive); in test [1] (setting [12]) it was 0.623; in [1] (measured here: PEO4 Z-AUC), 0.296.

Take `OC[C@H]1O[C@@H](OC[C@H]2O[C@@H](OC/C=C/c3ccccc3)[C@H](O)[C@@H](O)[C@@H]2O)[C@@H](O)[C@@H]1O`: the outcome in test [2], in test [3], in [5], in test [8], in test [9] and in test [10] was inactive. For the same molecule, in test [11], the molecule was classed as inactive. Moreover, the Potency result in test [4] and in test [6] was “inactive” each time. Besides, the max response in [7] was -0.863% (inactive).

As to `O=C(O)c1ccc(CN2CCC(CN[C@@H]3C[C@H]3c3ccccc3)CC2)cc1`, the Z-AUC in test [1] was -0.0301 (inactive); in test [1] (setting [12]), 1.03; in [1] (measured here: PEO4 Z-AUC) it was 0.899.

Take `CC1CC[C@]2(C(=O)O)CC[C@]3(C(=O)O)C(=CCC4[C@@]5(C)CC[C@H](OC6OC(C)C(O)C(OC7OC(CO)C(O)C(O)C7O)C6O)C(C)(C)C5CC[C@]43C)C2C1C` (stereo not given in full): the outcome in test [2], in test [5], in [8], in test [9], in [10] and in test [11] was inactive. The Potency entry in test [4] and in test [6] was “inactive” in each case. For the same molecule, the max response in test [7] was -1.38% (inactive).

`CCN1CCN(Cc2ccc(NC(=O)c3ccc(C)c(NC(=O)c4cncc(-c5cccs5)c4)c3)cc2C(F)(F)F)CC1`: the figures for the Z-AUC in [1], in test [1] (setting [12]) and in test [1] (measured here: PEO4 Z-AUC) were -1.84 (inactive), -1.46 and -0.887, respectively.

In the case of `Cc1cc(C)c(CNC(=O)c2cc(-c3ccc(CN4CCOCC4)cc3)cc3c2cnn3C2CCCC2)c(=O)[nH]1`, the Z-AUC in test [1] is 0.564 (inactive); in test [1] (setting [12]) it was -0.591; in test [1] (measured here: PEO4 Z-AUC), 0.1.

Turning to `O=C(c1ccc(/C=C/c2n[nH]c3ccccc23)cc1)N1CCNCC1`, the Z-AUC in test [1] is -0.885 (inactive); in test [1] (setting [12]), -0.223; in test [1] (measured here: PEO4 Z-AUC), -0.438.

As to `CCS(=O)(=O)N1CCN(c2ccc(Nc3ncc(C(N)=O)c(NC4CC4)n3)cc2)CC1`, the Z-AUC in test [1] was 0.319 (inactive); in test [1] (setting [12]), -0.223; in [1] (measured here: PEO4 Z-AUC), -0.0452.

Consider `O=C(NCc1cccc(O)c1)Nc1nc(-c2ccncc2)cs1`, for which the figures for the Z-AUC in test [1], in test [1] (setting [12]) and in [1] (measured here: PEO4 Z-AUC) were -0.136 (inactive), 0.195 and -0.295, respectively.

`CC(C)=CCC[C@](C)(O)[C@H]1CC[C@]2(C)[C@@H]1[C@H](O)CC1[C@@]3(C)CC[C@H](O)C(C)(C)[C@@H]3[C@@H](O[C@@H]3O[C@H](CO)[C@@H](O)[C@H](O)[C@H]3O[C@@H]3O[C@H](CO)[C@@H](O)[C@H](O)[C@H]3O)C[C@]12C` (stereo not given in full): the molecule was classed as inactive in [2], in test [3], in test [5], in [8], in [9] and in test [10]. Besides, the molecule was classed as inactive in [11]. For the same molecule, the Potency result in test [4] and in test [6] was “inactive” in each case. Besides, the max response in test [7] was -4.33% (inactive).

As for `CC(C)=CCC[C@](C)(O[C@@H]1O[C@H](CO[C@@H]2O[C@H](CO)[C@@H](O)[C@H](O)[C@H]2O)[C@@H](O)[C@H](O)[C@H]1O)C1CC[C@]2(C)[C@@H]1[C@H](O)CC1[C@@]3(C)CC[C@H](O[C@@H]4O[C@H](CO)[C@@H](O)[C@H](O)[C@H]4O[C@@H]4O[C@H](CO)[C@@H](O)[C@H](O)[C@H]4O)C(C)(C)[C@@H]3CC[C@]12C` (stereo not given in full), the molecule was classed as inactive in test [2], in [3], in [5], in test [8], in test [9] and in test [10]. Further, the molecule was called inactive in [11]. Further, the Potency in test [4] was 1 µM (active). Also, the max response in test [7] was -2.77% (inactive).

In the case of `CC(C)c1cc(CNc2nc(Nc3cc(C4CC4)[nH]n3)cc(N3CCN(C)CC3)n2)on1`, the Potency in test [1] was 549 nM (active). Further, the Z-AUC in test [1] (setting [12]) is -1.91; in [1] (measured here: PEO4 Z-AUC) it was -2.1.

Take `Cc1ccc(-c2ccc3ncc4c(c3n2)n(C2CCN(C(=O)[C@H](C)O)CC2)c(=O)n4C)cn1`: the Z-AUC in test [1] is -1.81 (inactive); in test [1] (setting [12]), -2.34; in [1] (measured here: PEO4 Z-AUC) it was -2.23.

As to `CC(C)(C)C(=O)CN1C(=O)[C@H](NC(=O)Nc2cccc(C(=O)O)c2)CN(C2CCCCC2)c2ccccc21`, the Z-AUC is 1.75 (inactive) in [1], 1.32 in test [1] (setting [12]) and 1.22 in test [1] (measured here: PEO4 Z-AUC).

On to `Cn1cncc1C(N)(c1ccc(Cl)cc1)c1ccc2c(c1)c(-c1cccc(Cl)c1)cc(=O)n2C` (stereo not given), for which the Z-AUC is -1.06 (inactive) in [1], -0.892 in [1] (setting [12]) and -0.873 in test [1] (measured here: PEO4 Z-AUC).

Turning to `C[C@@H]1CCN(C(=O)N2CCCC2)C[C@@H]1N(C)c1ncnc2[nH]ccc12`, the Z-AUC is -0.093 (inactive) in [1], 0.799 in [1] (setting [12]) and 1.07 in [1] (measured here: PEO4 Z-AUC).
